Data as given in PubChem BioAssay AID1159580 (chemical genetic matrix, 2015).
Several values for one entry are separate records, joined by “and”; a condition that tells them apart may be missing. Identical values can stand only once. Among all 5,500 compounds or so, about 2,000 (36%) were called active. Inconclusive results (about 18%) are left out. Rule as the data show it: active = normalized growth mostly below about 0.91 (no sharp cut-off); inconclusive = no clear call, values can overlap the other calls; inactive = mostly above about 0.92. Some of the results follow.

Experiment: chemical genetic growth profiling, strain panel (AID 1159580);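 also: tested at 20 µM; growth read once vehicle control cultures reached saturation at 30 °C; 1 = growth at the plate median or of vehicle wells; lower values mean less growth of the strain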
Conditions: S. cerevisiae deletion strains, growth OD

Measured: normalized growth

CC(C)(C)NCC(O)c1ccccc1Cl (stereo unspecified)
inactive: locus YAL013W, strain DEP1, hits give low values 0.993 | locus YAL021C, strain ccr4, hits give low values 1.01 | locus YAL026C, strain drs2, hits give low values 1.01 | locus YAL030W, strain snc1, hits give low values 0.979 | locus YAL040C, strain CLN3, hits give low values 0.966 | locus YBL061C, strain skt5, hits give low values 0.991 | locus YBR009C, strain hhf1, hits give low values 0.972 | locus YBR021W, strain FUR4, hits give low values 0.98 | locus YBR023C, strain chs3, hits give low values 0.993 | locus YBR171W, strain sec66, hits give low values 0.989 | locus YBR229C, strain ROT2, hits give low values 0.95 | locus YBR231C, strain swc5, hits give low values 0.989 | locus YBR279W, strain paf1, hits give low values 1 | locus YCL011C, strain gbp2, hits give low values 0.995 | locus YCL016C, strain dcc1, hits give low values 0.988 | locus YCL029C, strain bik1, hits give low values 0.978 | locus YCL061C, strain MRC1 (second series), hits give low values 1.01 | locus YCL061C, strain MRC1, hits give low values 0.992 | locus YCL069W, strain vba3, hits give low values 0.991 | locus YCR088W, strain abp1, hits give low values 0.99 | locus YDL005C, strain med2, hits give low values 1.01 | locus YDL035C, strain GPR1, hits give low values 0.947 | locus YDL040C, strain nat1, hits give low values 0.979 | locus YDL074C, strain BRE1, hits give low values 1.01 | locus YDL101C, strain DUN1, hits give low values 0.987 | locus YDL134C, strain PPH21, hits give low values 0.98 | locus YDL185W, strain tfp1, hits give low values 0.991 | locus YDL192W, strain arf1, hits give low values 0.973 | locus YDR001C, strain nth1, hits give low values 0.978 | locus YDR069C, strain doa4, hits give low values 0.988 | locus YDR101C, strain arx1, hits give low values 0.992 | locus YDR137W, strain rgp1, hits give low values 1.01 | locus YDR150W, strain NUM1, hits give low values 0.976 and 1.01 | locus YDR159W, strain sac3, hits give low values 0.939 | locus YDR162C, strain NBP2, hits give low values 0.979 | locus YDR195W, strain ref2 0.959 | locus YDR297W, strain sur2, hits give low values 1.01 | locus YDR318W, strain mcm21, hits give low values 1 | locus YDR334W, strain swr1, hits give low values 0.996 | locus YDR335W, strain msn5, hits give low values 0.991 | locus YDR363W, strain ESC2, hits give low values 0.999 | locus YDR388W, hits give low values 0.991 | locus YDR392W, strain spt3, hits give low values 0.831 | locus YDR502C, strain sam2, hits give low values 0.965 | locus YEL003W, strain gim4, hits give low values 0.996 | locus YEL037C, strain rad23, hits give low values 0.994 | locus YEL061C, strain CIN8 (second series), hits give low values 0.987 | locus YEL061C, strain CIN8, hits give low values 0.985 | locus YER002W, strain NOP16, hits give low values 0.988 | locus YER015W, strain faa2, hits give low values 0.995 | locus YER016W, strain bim1, hits give low values 0.989 | locus YER110C, hits give low values 0.966 | locus YER111C, strain swi4, hits give low values 0.992 | locus YER155C, strain BEM2 (second series), hits give low values 0.958 | locus YER155C, strain BEM2, hits give low values 1 | locus YER167W, strain BCK2, hits give low values 0.957 | locus YFR010W, strain ubp6, hits give low values 1 | locus YGL078C, strain dbp3, hits give low values 0.982 | locus YGL086W, strain mad1, hits give low values 0.978 | locus YGL167C, strain pmr1, hits give low values 0.989 | locus YGL173C, strain kem1, hits give low values 1.01 | locus YGL227W, strain vid30, hits give low values 0.988 | locus YGL240W, strain doc1, hits give low values 0.981 | locus YGL248W, strain PDE1, hits give low values 0.984 | locus YGL253W, strain hxk2, hits give low values 0.994 | locus YGR078C, strain PAC10, hits give low values 1.01 and 1.02 | locus YGR135W, strain pre9, hits give low values 0.979 | locus YGR229C, strain SMI1, hits give low values 1.01 and 1.03 | locus YGR252W, strain gcn5, hits give low values 0.898 | locus YHR013C, strain ard1, hits give low values 0.952 | locus YHR027C, strain rpn1, hits give low values 0.996 | locus YHR030C, strain SLT2, hits give low values 0.992 and 0.981 | locus YHR079C, strain IRE1 (second series), hits give low values 1 | locus YHR079C, strain IRE1, hits give low values 0.977 | locus YHR094C, strain hxt1, hits give low values 0.991 | locus YHR129C, strain ARP1, hits give low values 0.997 | locus YHR142W, strain chs7, hits give low values 1.02 | locus YHR200W, strain rpn10, hits give low values 1.01 | locus YIL066C, strain RNR3, hits give low values 0.978 | locus YIL073C, strain SPO22, hits give low values 0.972 | locus YIL125W, strain kgd1, hits give low values 0.989 | locus YIR030C, strain dcg1, hits give low values 0.983 | locus YJL092W, strain hpr5, hits give low values 0.997 | locus YJL095W, strain BCK1 (second series), hits give low values 0.996 | locus YJL095W, strain BCK1, hits give low values 1.02 and 0.99 | locus YJL115W, strain asf1, hits give low values 0.987 | locus YJL129C, strain trk1, hits give low values 1 | locus YJL134W, strain LCB3, hits give low values 0.981 | locus YJL154C, strain vps35, hits give low values 0.989 | locus YJL164C, strain tpk1, hits give low values 1.01 | locus YJL166W, strain qcr8, hits give low values 0.987 | locus YJL168C, strain set2, hits give low values 0.995 | locus YJL187C, strain SWE1 (second series), hits give low values 0.994 | locus YJL187C, strain SWE1, hits give low values 0.997 | locus YJR043C, strain POL32, hits give low values 1.03 | locus YJR066W, strain TOR1, hits give low values 0.921
